Source: PubChem BioAssay AID504800 (The Scripps Research Institute Molecular Screening Center, 2011)
This is one part of the list. Unmarked numbers belong to inactive results. Activity calls are given as the source filed them.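 Rule for the calls: active = mean activation over replicate wells exceeds the adjusted hit threshold taken from the earlier primary screen (cut at about 20% in these data); inactive = the rest.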

Molecular target: cAMP-dependent protein kinase type I-alpha regulatory subunit (Bos taurus) (UniProt P00514)
Assay: PKAc release from R1A subunit – biochemical, fluorescence polarization, Cy5-IP20, triplicate, confirmation (AID 504800);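 note: 0% = holoenzyme mix with DMSO only and 100% = cGMP-activated control wells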
Details: PKA-R1A holoenzyme dissociation, at 11.4 µM, hits give high values

cAMP-dependent protein kinase type I-alpha regulatory subunit (Bos taurus), sequence (P00514 whole entry, looked up): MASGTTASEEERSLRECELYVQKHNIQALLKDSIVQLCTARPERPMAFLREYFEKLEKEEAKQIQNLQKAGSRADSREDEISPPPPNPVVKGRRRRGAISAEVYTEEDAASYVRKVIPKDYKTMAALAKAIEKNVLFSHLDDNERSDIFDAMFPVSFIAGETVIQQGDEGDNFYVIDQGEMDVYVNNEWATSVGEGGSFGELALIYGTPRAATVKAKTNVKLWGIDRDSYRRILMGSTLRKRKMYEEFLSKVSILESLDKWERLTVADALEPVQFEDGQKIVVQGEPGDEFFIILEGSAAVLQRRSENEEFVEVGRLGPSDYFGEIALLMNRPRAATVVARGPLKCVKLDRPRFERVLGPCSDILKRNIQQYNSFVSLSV

First: COc1ccc(CNc2nnnn2C)cc1
Second: COc1ccc(NC(=O)c2ccc(C#CC(C)(C)O)cc2)cc1
The activation of the first is higher: 6.31% for the first, -0.53% for the second.

Going from `CN(C(=O)CSc1nnc(Nc2ccccc2)s1)C1CCS(=O)(=O)C1` (stereo not given) to `COc1ccccc1N1CC(C(=O)Nc2nnc(SCC(=O)NC(C)C)s2)CC1=O` (stereo not given), the activation falls from 1.24% to -1.21%.

Compared with `CCOc1cc(C(=O)Nc2c(C)ccc3nsnc23)cc(OCC)c1OCC`, `CCC(Oc1ccccc1C)C(=O)Nc1ccc(S(=O)(=O)Nc2cc(C)on2)cc1` (stereo not given) is higher in activation: -1.31% for the first, 2.1% for the second.

Going from `Cc1ccc2nc3c(cc(C(=O)NCCc4ccccc4)c(=N)n3CC3CCCO3)c(=O)n2c1` (stereo not given) to `O=C(Nc1ccc2c(c1)[C@@H]1C[C@@H](CC(=O)N3CCCCC3)O[C@@H](CO)[C@@H]1O2)NC1CCCCC1`, the activation falls from 4.46% to 4.17%.

`CCCC(=O)Nc1ncnc2c1ncn2[C@@H]1O[C@@H]2OP(=O)(O)OC[C@H]2[C@H]1OC(=O)CCC` was tested, and the activation was 43.8% (active).
`N#Cc1ccccc1CN1C(=O)S/C(=C/c2cccn2-c2cccc(C(=O)O)c2)C1=O` was tested, and the activation was 26.8% (active).
